A short description of test [1]: qHTS assay to identify small molecule agonists of the peroxisome proliferator-activated receptor delta (PPARd) signaling pathway - cell viability counter screen (AID 743211). Also: nearly all actives have a fitted effect of over 55% in size. Also: potency is read from the fitted curve at half-maximal effect. Put shortly:
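HEK293H PPARd-bla, 3000 cells/well; 5 h preincubation 37C/5% CO2; cpd in DMSO, 17 h 37C; B/G FRET substrate 2 h RT; CellTiter-Glo 30 min RT, luminescence.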

Test [2] addresses Peroxisome proliferator-activated receptor delta (Homo sapiens) (UniProt Q03181). As to the kind of experiment: qHTS assay to identify small molecule agonists of the peroxisome proliferator-activated receptor delta (PPARd) signaling pathway (AID 743212; calls by dose curve). Put shortly:
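Tox21 library screened in GeneBLAzer PPARd UAS-bla HEK293H cells. After compound treatment at 37 C, a FRET-based beta-lactamase substrate was applied for 2 h and fluorescence recorded.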
(Quantitative high-throughput screening tests each substance at several concentrations.)

Test [3] is described as follows: qHTS assay to identify small molecule antagonists of the peroxisome proliferator-activated receptor delta (PPARd) signaling pathway - cell viability counter screen (AID 743213). Also: nearly all actives have a fitted effect of over 50% in size. Also: potency is read from the fitted curve at half-maximal effect. Put shortly: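 PPARd-bla HEK293H cells were treated with compounds plus agonist L165041 (300 nM final) for 17 h at 37 C. Viability was then read in the same wells by CellTiter-Glo luminescence after 30 min at room temperature.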

Test [4] addresses Peroxisome proliferator-activated receptor delta (Homo sapiens) (UniProt Q03181). As to the kind of experiment: qHTS assay to identify small molecule antagonists of the peroxisome proliferator-activated receptor delta (PPARd) signaling pathway (AID 743215; active = well fitted inhibition curve with a large enough effect in the signal ratio in the repeat runs, not every such curve was filed as active; the % refers to the signal ratio;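 also: cells stimulated with agonist L165041 at 300 nM final during compound exposure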; also: potency is read from the fitted curve at half-maximal effect). Put shortly: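 Agonist L165041 (300 nM final) added with compound to PPARd-bla HEK293H UAS-bla reporter cells; 17 h incubation at 37 C. Read-out: LiveBLAzer FRET substrate, 2 h at room temperature, fluorescence intensity.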

Test [5] is described as follows: qHTS assay to identify small molecule agonists of the farnesoid-X-receptor (FXR) signaling pathway - cell viability counter screen (AID 743218). Also: nearly all actives have a fitted effect of over 45% in size. Also: potency is read from the fitted curve at half-maximal effect. In outline:
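Viability counter screen in the same wells: CellTiter-Glo luminescence, 30 min room-temperature incubation, measured after the beta-lactamase read. Cells were GeneBLAzer FXR-UAS-bla HEK 293T, compound-treated 16 h at 37C.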

Test [6] in a line: qHTS assay to identify small molecule antagonists of the farnesoid-X-receptor (FXR) signaling pathway - cell viability counter screen (AID 743221; active = well fitted cell-killing curve with a large enough effect in the repeat runs, not every such curve was filed as active; also: nearly all actives have a fitted effect of over 50% in size; also: potency is read from the fitted curve at half-maximal effect). In outline:
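Luminescence from CellTiter-Glo measures cytotoxicity in GeneBLAzer FXR-UAS-bla HEK 293T cells. Cells were exposed to compounds with 50 uM chenodeoxycholic acid (final) for 16 h at 37 C, in wells also used for the reporter readout.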

Test [7] has as its target Vitamin D3 receptor (Homo sapiens) (UniProt P11473). The test can be described thus: qHTS assay to identify small molecule agonists of the vitamin D receptor (VDR) signaling pathway (AID 743222; calls by dose curve). In outline:
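Agonist mode, beta-lactamase reporter: fluorescence from LiveBLAzer B/G FRET substrate (2 h, room temperature) read after 16 h compound treatment at 37 C of VDR-bla cells, which were pre-incubated 4 h after seeding.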

For test [8] the target is unchanged. The test can be described thus: qHTS assay to identify small molecule antagonists of the vitamin D receptor (VDR) signaling pathway (AID 743223; active = well fitted inhibition curve with a large enough effect in the signal ratio in the repeat runs, not every such curve was filed as active; the % refers to the signal ratio). In outline:
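Antagonist mode uses 1alpha,25-dihydroxyvitamin D3 at 3 nM final as stimulus. VDR-bla cells receive compounds in DMSO, incubate 16 h at 37C, then a beta-lactamase FRET substrate for 2 h at room temperature before fluorescence measurement.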

Test [9] is described as follows: qHTS assay to identify small molecule antagonists of the vitamin D receptor (VDR) signaling pathway - cell viability counter screen (AID 743225). Also: nearly all actives have a fitted effect of over 50% in size. Also: potency is read from the fitted curve at half-maximal effect. Put shortly:
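Read-out: CellTiter-Glo luminescence measured 30 min after reagent addition at room temperature. Cells were VDR-bla HEK 293T exposed 16 h at 37C, 5% CO2, to compound with 3 nM final calcitriol agonist.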

Test [10] is described as follows: qHTS assay to identify small molecule agonists of the endoplasmic reticulum stress response signaling pathway (AID 1159516; active = well fitted activation curve with a large enough effect in the signal ratio in the repeat runs, not every such curve was filed as active; the % refers to the signal ratio). Put shortly: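 Ratiometric FRET readout (405 nm excitation; 460 and 530 nm emission) of a beta-lactamase gene driven by the ER stress response element, after 2 hr substrate loading. HeLa ESRE-bla cells were seeded overnight and treated with compounds for only 5 hr at 37 C.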

Test [11] can be described thus: qHTS assay to identify small molecule agonists of the endoplasmic reticulum stress response signaling pathway - cell viability counter screen (AID 1159517; calls by dose curve; also: series mostly up to about 61 µM; nearly all actives have a fitted effect of over 50% in size). Put shortly: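 In parallel with the ESRE reporter read, cytotoxicity was scored by CellTiter-Glo luminescence (30 min, room temperature) on HeLa ESRE-bla cells dosed for 5 hr.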
The target in test [12] is Nuclear receptor ROR-gamma (Homo sapiens) (UniProt P51449). As to the kind of experiment: qHTS assay to identify small molecule antagonists of the retinoid-related orphan receptor gamma (ROR-gamma) signaling pathway (AID 1159521). In outline:
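CHO Tet-on RORγ, RORE-luc reporter. Cpd 2 h pre-incubation, then dox hyclate 1 uM final, 16 h, 37 C/5% CO2. ONE-Glo luminescence; decrease = antagonist.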

The nature of test [13]: qHTS assay to identify small molecule agonists of the AP-1 signaling pathway (AID 1159526; calls by dose curve).
The target in test [14] is Retinoic acid receptor RXR-alpha (Homo sapiens) (UniProt P19793). As to the kind of experiment: qHTS assay to identify small molecule agonists of the RXR signaling pathway (AID 1159527; calls by dose curve; also: nearly all actives have a fitted effect of over 35% in size). Put shortly:
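Read-out: beta-lactamase FRET ratio (405 nm excitation, 460 and 530 nm emission) after 2 hr substrate loading at room temperature. Cells were RXR-alpha-UAS-bla HEK 293T treated with compounds for 16 hr in 2% charcoal-stripped FBS medium.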

Test [15] in a line: qHTS assay to identify small molecule agonists of the RXR signaling pathway - cell viability counter screen (AID 1159529). Also: nearly all actives have a fitted effect of over 50% in size. Also: potency is read from the fitted curve at half-maximal effect. Put shortly:
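HEK 293T RXRa-bla cells, 2% CS-FBS; 5 h settle; cpd 16 h 37 C, 5% CO2; CellTiter-Glo 30 min RT, luminescence. Tetraoctyl ammonium bromide as positive control.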

For test [16], the target named is Bile acid receptor (Homo sapiens) (UniProt Q96RI1). As to the kind of experiment: qHTS assay to identify small molecule agonists of the farnesoid-X-receptor (FXR) signaling pathway (AID 743220; active = well fitted activation curve with a large enough effect in the signal ratio in the repeat runs, not every such curve was filed as active; the % refers to the signal ratio). In outline: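 FXR-UAS-bla HEK 293T cells carrying a UAS-driven beta-lactamase reporter were plated for 5 h at 37C/5% CO2, then exposed to DMSO-dissolved Tox21 10K compounds for 16 h at 37C. A LiveBLAzer B/G FRET substrate was loaded for 2 h at room temperature before fluorescence reading.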
Bile acid receptor (Homo sapiens), sequence (Q96RI1 whole entry, looked up): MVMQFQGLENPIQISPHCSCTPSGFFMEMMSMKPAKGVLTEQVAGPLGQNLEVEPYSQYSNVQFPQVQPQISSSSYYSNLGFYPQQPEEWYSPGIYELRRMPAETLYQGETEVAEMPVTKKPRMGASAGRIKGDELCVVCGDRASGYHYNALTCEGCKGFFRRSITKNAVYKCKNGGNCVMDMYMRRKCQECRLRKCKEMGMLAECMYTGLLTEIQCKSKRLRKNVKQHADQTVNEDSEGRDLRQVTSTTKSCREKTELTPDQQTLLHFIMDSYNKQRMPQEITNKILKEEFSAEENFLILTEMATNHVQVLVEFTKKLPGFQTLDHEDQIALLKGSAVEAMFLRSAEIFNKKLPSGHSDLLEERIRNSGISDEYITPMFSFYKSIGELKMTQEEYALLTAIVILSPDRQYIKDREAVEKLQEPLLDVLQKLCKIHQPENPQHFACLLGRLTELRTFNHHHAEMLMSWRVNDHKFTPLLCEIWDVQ

Test [17] is described as follows: qHTS assay to identify small molecule agonists of the vitamin D receptor (VDR) signaling pathway - cell viability counter screen (AID 743224). Also: nearly all actives have a fitted effect of over 50% in size. Also: potency is read from the fitted curve at half-maximal effect. In outline:
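Counter screen run in the same wells as the VDR-bla reporter assay: CellTiter-Glo luminescence, 30 min at room temperature, after 16 h compound treatment at 37C of cells pre-plated for 4 h.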

A short description of test [18]: qHTS assay to identify small molecule agonists of the AP-1 signaling pathway - cell viability counter screen (AID 1159525; calls by dose curve; also: nearly all actives have a fitted effect of over 55% in size; also: potency is read from the fitted curve at half-maximal effect). Put shortly: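 Same-well cytotoxicity counter screen of the Tox21 10K library in ME-180 cells. The readout is ATP-dependent luminescence after 5 h compound treatment. Data are normalised to DMSO and tetra n-octyl ammonium bromide controls.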

Test [19] in a line: qHTS assay to identify small molecule antagonists of the retinoid-related orphan receptor gamma (ROR-gamma) signaling pathway - cell viability counter screen (AID 1159520). Also: nearly all actives have a fitted effect of over 50% in size. Put shortly:
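Tet-on ROR gamma CHO cells were given compounds for 2 hr, then doxycycline hyclate at 1 uM final, and incubated 16 hr at 37 C. Viability was measured as ATP content by CellTiter-Glo luminescence.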

Test [20] has as its target Bile acid receptor (Homo sapiens) (UniProt Q96RI1). As to the kind of experiment: qHTS assay to identify small molecule antagonists of the farnesoid-X-receptor (FXR) signaling pathway (AID 743217; active = well fitted inhibition curve with a large enough effect in the signal ratio in the repeat runs, not every such curve was filed as active; the % refers to the signal ratio). Put shortly: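 Antagonist mode: chenodeoxycholic acid at 50 uM final stimulates a UAS-driven beta-lactamase reporter in HEK 293T FXR-bla cells during 16 h, 37C compound exposure. Read-out is FRET substrate fluorescence after 2 h at room temperature.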

Data on nine compounds can be found in PubChem BioAssay (Tox21).

Inconclusive results are not listed. A number with no mark means an inactive call. Activity calls are given as the source filed them. Unless noted, calls follow the shape of the dose curve; as a rule, active = well fitted curve in the direction sought with a large enough effect in the repeat runs; inconclusive = weak or mixed curves; inactive = no such curve, though single readings can be large; an effect the other way counts as inactive or inconclusive.

Vitamin D3 receptor (Homo sapiens), sequence (P11473 whole entry, looked up): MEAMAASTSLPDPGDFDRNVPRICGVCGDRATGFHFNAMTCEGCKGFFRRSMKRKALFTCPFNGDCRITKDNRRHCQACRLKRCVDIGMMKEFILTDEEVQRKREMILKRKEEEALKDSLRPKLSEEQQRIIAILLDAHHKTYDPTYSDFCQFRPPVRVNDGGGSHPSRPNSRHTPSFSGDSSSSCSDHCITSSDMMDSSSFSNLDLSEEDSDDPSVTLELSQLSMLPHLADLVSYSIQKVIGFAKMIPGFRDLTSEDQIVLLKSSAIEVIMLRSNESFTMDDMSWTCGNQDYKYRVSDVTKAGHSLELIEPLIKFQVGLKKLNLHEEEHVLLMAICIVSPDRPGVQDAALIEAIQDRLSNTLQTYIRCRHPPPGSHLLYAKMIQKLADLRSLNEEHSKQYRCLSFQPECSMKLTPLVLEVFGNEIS
Peroxisome proliferator-activated receptor delta (Homo sapiens), sequence (Q03181 whole entry, looked up): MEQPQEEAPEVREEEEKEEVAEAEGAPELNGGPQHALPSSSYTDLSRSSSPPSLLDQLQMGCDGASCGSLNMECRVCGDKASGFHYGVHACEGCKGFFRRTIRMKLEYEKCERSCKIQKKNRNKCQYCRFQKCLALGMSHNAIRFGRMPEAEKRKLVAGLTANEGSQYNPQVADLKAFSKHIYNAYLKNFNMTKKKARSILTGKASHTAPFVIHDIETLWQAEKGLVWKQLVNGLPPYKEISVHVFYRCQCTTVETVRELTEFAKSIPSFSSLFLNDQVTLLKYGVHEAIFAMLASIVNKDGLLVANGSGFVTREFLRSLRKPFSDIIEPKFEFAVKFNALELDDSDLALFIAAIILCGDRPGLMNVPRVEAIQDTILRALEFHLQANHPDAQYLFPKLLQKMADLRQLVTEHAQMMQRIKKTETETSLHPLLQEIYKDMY
Retinoic acid receptor RXR-alpha (Homo sapiens), sequence (P19793 whole entry, looked up): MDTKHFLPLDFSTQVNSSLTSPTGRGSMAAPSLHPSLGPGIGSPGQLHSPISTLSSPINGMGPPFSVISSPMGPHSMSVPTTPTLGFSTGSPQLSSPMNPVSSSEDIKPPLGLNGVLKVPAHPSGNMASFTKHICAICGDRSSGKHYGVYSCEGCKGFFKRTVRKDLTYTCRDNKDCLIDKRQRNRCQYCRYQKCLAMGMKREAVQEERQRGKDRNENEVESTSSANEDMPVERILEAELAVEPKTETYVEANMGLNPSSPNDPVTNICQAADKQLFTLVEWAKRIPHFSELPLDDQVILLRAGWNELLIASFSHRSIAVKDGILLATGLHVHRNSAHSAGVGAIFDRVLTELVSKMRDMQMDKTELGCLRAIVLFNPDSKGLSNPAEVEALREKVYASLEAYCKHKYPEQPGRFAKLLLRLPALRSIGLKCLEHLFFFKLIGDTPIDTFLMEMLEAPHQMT

For `NC(=O)c1ccccc1N`, the Potency result in [1], in [3], in [4], in [5], in [6] and in [7] was “inactive” each time. Besides, the Potency result in test [8], in test [9], in test [10], in [11], in test [12] and in [13] was “inactive” throughout. The Potency entry in test [14] and in test [15] was “inactive” in each case. The result in test [2] was inactive.
For `CCC(=O)OCCc1ccccc1`, the Potency result in test [5], in test [16], in test [6], in [7], in [9] and in test [10] was “inactive” in each case. Moreover, the Potency entry in test [11], in test [18] and in test [15] was “inactive” in each case. Also, the Potency in [17] was 41.8 µM (active).
For the compound `CC(C)=C1CC[C@@H](C)CC1=O`, the compound was classed as inactive in test [2]. In addition, the Potency result in test [3], in [4], in test [5], in test [6], in test [7] and in test [8] was “inactive” in each case. The Potency entry in [17], in test [9], in [10], in [19], in test [12] and in test [18] was “inactive” each time. The Potency entry in test [13], in test [14] and in [15] was “inactive” in each case.
Consider `CN(Cc1cc(Br)cc(Br)c1N)C1CCCCC1`, for which, in test [2], the compound was called inactive. Further, the Potency entry in [3], in test [4], in [16], in [6], in [9] and in test [10] was “inactive” in each case. Besides, the Potency result in test [11] and in test [12] was “inactive” each time.
As to `O=Cc1ccc(F)cc1`, the Potency entry in [1], in [3], in test [4], in [20], in test [5] and in [16] was “inactive” throughout. The Potency entry in [6], in test [7], in test [17], in test [9], in [10] and in test [19] was “inactive” in each case. In addition, the Potency result in test [12], in test [18], in [13] and in test [15] was “inactive” in each case. In test [2], the call was inactive.
As for `CCN(CC)CCNc1ccc(CO)c2sc3ccccc3c(=O)c12`, the Potency was 18.8 µM (active) in test [1]; 13.3 µM (active) in [3]; 23.7 µM (active) in [4]; 13.3 µM (active) in [5]; 6.01 µM (active) in test [15]. For the same compound, in test [2], the compound was classed as inactive. The Potency result in test [16], in test [7], in test [10], in [11], in [18] and in test [13] was “inactive” each time.
For `CCO[Si](CCCSSSSCCC[Si](OCC)(OCC)OCC)(OCC)OCC`, the Potency result in test [3], in [5], in test [6], in test [7], in test [10] and in test [11] was “inactive” in each case. For the same compound, the Potency entry in test [19] is “inactive”. Moreover, the Potency is 24.6 µM (active) in [18] and 21.9 µM (active) in test [15].
Take `CCCCCCCC/C=C/CCCOC(C)=O`: the Potency entry in test [1], in test [20], in [5], in [16], in test [6] and in [7] was “inactive” each time. Also, the Potency entry in test [8], in [10], in test [11], in test [12], in test [18] and in test [13] was “inactive” in each case. Besides, the Potency result in test [15] was “inactive”. In test [2], the compound was classed as inactive.
In the case of `CNC(=O)c1cc(Oc2ccc(NC(=O)Nc3ccc(Cl)c(C(F)(F)F)c3)cc2)ccn1`, the call in [2] was inactive. Also, the Potency in [3] was 10.6 µM (active); in [5], 21.1 µM (active); in [6] it was 29.8 µM (active); in test [9], 12 µM (active). For the same compound, the Potency entry in test [16], in test [7], in test [10], in [11] and in [18] was “inactive” in each case.
